Data on 50 compounds can be found in PubChem BioAssay AID2071 (Sanford-Burnham Center for Chemical Genomics, 2009).

SMILES strings stand for the structures. Out of some 280,000 compounds screened, about 1,700 (0.61%) were called active. Rule as the data show it: active = inhibition mostly above about 24% (no sharp cut-off); inactive = mostly below about 32%. The full list was thinned out, with actives kept by preference.

The term inhibition denotes the relative decrease from the control value, in per cent.

The experiment can be described thus: NALP1 inflammasome inhibitors in reconstituted yeast, colorimetric, S. cerevisiae, triplicate retest (AID 2071). Particulars: S. cerevisiae NALP1/ASC/caspase-1 growth, X-gal OD620, 72 h, stronger effect = higher value.

`COc1ccc(S(=O)(=O)Nc2ccc(S(=O)(=O)N3CCCCC3)cc2)cc1OC`: the inhibition (at 10 µM unless noted) is 22.8% (inactive). Consider `CNS(=O)(=O)c1ccc(NC(=O)Nc2ccc3c(c2)OCO3)cc1`, for which, under “at 10 µM unless noted”, the inhibition is -4.3% (inactive). On to `COc1ccc(S(=O)(=O)Nc2ccc3c(c2)OCO3)cc1Cl`, for which the inhibition (at 10 µM unless noted) is 27.9% (active). For the compound `Cc1cc(N=Nc2ccc3ccccc3c2)ccc1O`, the inhibition (at 10 µM unless noted) was 1.2% (inactive).

On to `CC[C@]1(c2ccccc2OC)C(=O)N(C(=O)OC)N1C(=O)OC`, for which the inhibition (at 10 µM unless noted) was 34.1% (inactive).

As for `CCOC(=O)C1(Cc2ccccc2C)CCCN(C(=O)CN2C(=O)CSC2=O)C1` (stereo not drawn), for the setting “at 10 µM unless noted”, the inhibition was 20% (inactive).

On to `O=C(NC(=S)N1CCCCC1c1cccnc1)c1ccccc1` (stereo not drawn), for which the inhibition (at 10 µM unless noted) was -18% (inactive). In the case of `COc1ccc2cc(C(=O)O)n(CC(=O)c3ccccc3)c2c1`, the inhibition (at 10 µM unless noted) was 14% (inactive). The same measure, in the same setting: next, `CCCn1c(=N)n(CC(=O)c2ccc(Cl)c(Cl)c2)c2ccccc21`: 23.1% (inactive); `CCn1c(=N)n(CC(=O)c2cccc(OC)c2)c2ccccc21`: 31.5% (active); `O=C(Nc1cccc2c1CCCC2)C1CCN(C(=O)NC2CCCCC2)CC1`: -14.2% (inactive). Same read-out and setting: next, `Cc1ccccc1NC(=O)C1CCN(C(=O)NC2CCCCC2)CC1`: 40.8% (active); `Cc1cccc(NC(=O)C2CCN(C(=O)NC3CCCCC3)CC2)c1`: 3.7% (inactive); `O=S(=O)(Oc1ccccc1C(=S)N1CCOCC1)c1ccc(Cl)cc1`: 1.2% (inactive). On to `Cc1ccc(OCc2cc(C(=O)N(C)CCn3ccnc3C)no2)cc1C`, for which the inhibition (at 10 µM unless noted) is 5.1% (inactive).

With `COc1ccc(N2C(=O)CNC2=S)cc1`, the inhibition (at 10 µM unless noted) was -21.9% (inactive). Consider `COc1ccc(CCN=C2SCC(=O)N2C)cc1OC`, for which, under “at 10 µM unless noted”, the inhibition is 2.2% (inactive). Same read-out and setting: then `Cc1cc(=O)cc(C)n1-c1ccc(Cl)c(Cl)c1`, with -5.9% (inactive); and `CCOc1cccc(/C=N/N2C(=O)CSC2=S)c1O`, with -14.2% (inactive). Regarding `O=C1CSC(=S)N1c1ccc(O)cc1`, the inhibition runs as follows: (at 10 µM) 76.7% (active); (triplicate retest, at 20 µM) 95.9%. With `O=C1CSC(=S)N1c1ccc(Cl)c(Cl)c1`, the inhibition (at 10 µM unless noted) is 44.2% (active). As to `COc1cc(N2C(=O)CSC2=S)cc(OC)c1OC`, the inhibition by setting is: (at 10 µM) 52.7% (active); (triplicate retest, at 20 µM) 57.6%. For `CC(C)N1C(=S)SC(C)(C)C1n1oc(=O)n(-c2ccc(Cl)c(Cl)c2)c1=O` (stereo not drawn), the inhibition (at 10 µM unless noted) is 0.9% (inactive). The same measure, in the same setting: next, `COc1cccc(C2SCC(=O)N2c2cccc(C)c2)c1OC` (stereo not drawn): 9.2% (inactive). `Cc1cccc(Nc2nc(-c3ccccc3)cs2)n1`: the inhibition (at 10 µM unless noted) is 19.1% (inactive). For the compound `CCOc1ccccc1NC(=S)N1CCN(c2cccc(C)c2C)CC1`, the inhibition (at 10 µM unless noted) is 4.9% (inactive). On the same count and under the same terms, next, `CC(C)c1ccc2oc(=O)cc(CN3CCN(Cc4ccccc4)CC3)c2c1`: 8.7% (inactive); `Cc1cc(Cl)nc(NC(=O)Nc2cccc(Cl)c2)n1`: 22.5% (inactive); `O=c1c(-c2cccc(Cl)c2)c[nH]n1-c1ccccc1`: 17% (inactive). The same measure, in the same setting: next, `CCCn1c(C(C)Nc2nc(-c3ccc(C)cc3)cs2)nc2cc(Cl)c(N3CCCCC3)cc21` (stereo not drawn): 14.5% (inactive); `Cn1c(CSCC(=O)Nc2ccccc2)nnc1SCc1ccccc1`: 38.6% (active).

Take `O=C(CSCc1ccccc1)Nc1ccccc1`: under “at 10 µM unless noted”, the inhibition was 8.9% (inactive). For the compound `Cn1c(CC(=O)Nc2ccccc2)nnc1SCC(=O)c1ccccc1`, where the note is “at 10 µM unless noted”, the inhibition was 9.9% (inactive). Still for that read-out and setting: then `CCOC(=O)Nc1ccc2c(c1)N(C(=O)CCCl)c1ccccc1[S@]2=O`, with 8.9% (inactive); and `O=C(CCCN1C(=O)/C(=C/c2cccs2)SC1=S)Nc1ccc(O)cc1`, with 5% (inactive); and `Cc1cccc(C)c1NC(=O)C(c1ccccc1)N1CC(=O)Nc2ccccc21` (stereo not drawn), with 19.2% (inactive).

As for `Cc1cccc(C)c1NC(=O)C(Cl)C(=O)c1ccccc1` (stereo not drawn), the inhibition runs as follows: (at 10 µM) 50.4% (active); (triplicate retest, at 20 µM) 80.1%. On to `Cc1cccc(C)c1NC(=O)N1CC(C)OC(C)C1` (stereo not drawn), for which the inhibition (at 10 µM unless noted) was 5.2% (inactive). For `CCc1ccc(NC(=O)COC(=O)c2cccs2)cc1`, where the note is “at 10 µM unless noted”, the inhibition was 8.1% (inactive).

For the compound `Cn1c(CCN2CCCCCC2)nc2cc(NC(=O)Nc3ccccc3)ccc21`, for the setting “at 10 µM unless noted”, the inhibition is 19.6% (inactive). As to `Cc1nc2cc(NC(=O)NC3CC3)ccc2n1C`, the inhibition (at 10 µM unless noted) is 29.1% (active). For the compound `Cc1nc2cc(NCc3cccs3)ccc2n1C`, the inhibition (at 10 µM unless noted) was 1.9% (inactive). `CCCOC1CCCN(C(=O)c2cc(COc3cncc(Cl)c3)on2)C1` (stereo not drawn): the inhibition (at 10 µM unless noted) is -85.7% (inactive). For the compound `Cc1ccc(C)c(N2CCN(C(=O)CCCCCn3c(=S)[nH]c4ccc(N5CCOCC5)cc4c3=O)CC2)c1`, the inhibition (at 10 µM unless noted) is -12.8% (inactive).

Turning to `CCOc1ccc(NC(=O)CCCCCN2C(=O)[C@@H]3Cc4ccccc4CN3C2=O)cc1`, where the note is “at 10 µM unless noted”, the inhibition is 12.6% (inactive).

Take `Cc1ccc(Cn2c(C)c3cnn(CC(=O)NCc4ccccn4)c(=O)c3c2C)cc1`: the inhibition (at 10 µM unless noted) is -2.5% (inactive). Still for that read-out and setting: then `CNC(=O)/C(C#N)=C/c1c(F)cccc1Cl`, with 46.8% (active); and `N#C/C(=C\c1ccccc1C(F)(F)F)C(=O)Nc1ccccc1F`, with 40.5% (inactive). On the same count and under the same terms, then `Cc1[nH]c2ccccc2c1/C=C(/C#N)C(=O)NC(C)C`, with 0.1% (inactive); and `N#Cc1ccc(C(=O)Nc2cccc3cccnc23)c(F)c1`, with 40% (active).
